Experimental findings from the supplement of paper PMC8728848 are described below.

Assay in all cases: glycan array binding signal (z-score within array); higher = stronger binding
What all share (settings): glycan notation: IUPAC condensed, linker removed

Experiment [1] concerns the target Fuc(a1-2)Gal(b1-3)[Fuc(a1-4)]GlcNAc. A digest of the protocol: (§1)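 Glycan array data came from 3228 arrays in the Consortium for Functional Glycomics database, and only arrays with an available protein sequence were kept. Glycan names were put into IUPAC-condensed notation, and columns mapping to the same glycan were averaged. The binding signal is a within-array Z-score, averaged across arrays of one protein sequence run at different concentrations or buffers and across linkers. A negative Z-score can be read as non-binding.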

Experiment [2] addresses Fuc(a1-2)Gal(b1-4)GlcNAc(b1-2)[Fuc(a1-2)Gal(b1-4)GlcNAc(b1-4)]Man(a1-3)[Fuc(a1-2)Gal(b1-4)GlcNAc(b1-2)Man(a1-6)]Man(b1-4)GlcNAc(b1-4)GlcNAc. An outline of the steps:
as §1

The target in experiment [3] is Fuc(a1-2)Gal(b1-4)GlcNAc(b1-3)GalNAc. An outline of the steps:
as §1

For experiment [4], the target named is Fuc(a1-2)Gal(b1-4)GlcNAc(b1-3)[Fuc(a1-3)[Gal(b1-4)]GlcNAc(b1-6)]Gal(b1-4)Glc. A digest of the protocol:
as §1

In experiment [5] the target is Fuc(a1-2)Gal(b1-4)[Fuc(a1-3)]GlcNAc(b1-2)[Fuc(a1-2)Gal(b1-4)[Fuc(a1-3)]GlcNAc(b1-4)]Man(a1-3)[Fuc(a1-2)Gal(b1-4)[Fuc(a1-3)]GlcNAc(b1-2)Man(a1-6)]Man(b1-4)GlcNAc(b1-4)GlcNAc. An outline of the steps:
as §1

Experiment [6] concerns the target Fuc(a1-2)Gal6S(b1-4)Glc. An outline of the steps:
as §1

The target of experiment [7] is Fuc(a1-2)[Gal(a1-3)]Gal(b1-4)GlcNAc(b1-2)Man(a1-3)[Fuc(a1-2)[Gal(a1-3)]Gal(b1-4)GlcNAc(b1-2)Man(a1-6)]Man(b1-4)GlcNAc(b1-4)GlcNAc. A digest of the protocol:
as §1

Experiment [8] addresses Fuc(a1-2)[Gal(a1-3)]Gal(b1-4)GlcNAc(b1-6)GalNAc. A digest of the protocol: as §1
Experiment [9] has as its target Fuc(a1-3)[Gal(b1-4)]GlcNAc(b1-2)Man(a1-3)[Fuc(a1-3)[Gal(b1-4)]GlcNAc(b1-2)Man(a1-6)]Man(b1-4)GlcNAc(b1-4)[Fuc(a1-6)]GlcNAc. An outline of the steps: as §1
In experiment [10] the target is Fuc(a1-3)[Gal3S(b1-4)]Glc. A digest of the protocol:
as §1

Experiment [11] has as its target Gal(a1-3)Gal(b1-3)GlcNAc(b1-2)Man(a1-3)[Gal(a1-3)Gal(b1-3)GlcNAc(b1-2)Man(a1-6)]Man(b1-4)GlcNAc(b1-4)GlcNAc. An outline of the steps:
as §1

Experiment [12] addresses Gal(a1-3)Gal(b1-3)GlcNAc(b1-6)GalNAc. An outline of the steps: as §1
Experiment [13] deals with Gal(a1-3)Gal(b1-4)GlcNAc. An outline of the steps: as §1
The target in experiment [14] is Gal(b1-3)GlcNAc(b1-2)Man(a1-3)[Gal(b1-3)GlcNAc(b1-2)Man(a1-6)]Man(b1-4)GlcNAc(b1-4)GlcNAc. An outline of the steps:
as §1

Experiment [15] deals with Gal(b1-3)GlcNAc(b1-3)Gal(b1-4)GlcNAc(b1-3)Gal(b1-4)GlcNAc(b1-2)[Gal(b1-3)GlcNAc(b1-3)Gal(b1-4)GlcNAc(b1-3)Gal(b1-4)GlcNAc(b1-6)]Man(a1-6)[Gal(b1-3)GlcNAc(b1-3)Gal(b1-4)GlcNAc(b1-3)Gal(b1-4)GlcNAc(b1-2)Man(a1-3)]Man(b1-4)GlcNAc(b1-4)[Fuc(a1-6)]GlcNAc. An outline of the steps: as §1
Experiment [16] has as its target Gal(b1-3)[Fuc(a1-4)]GlcNAc(b1-6)GalNAc. A digest of the protocol: as §1
For experiment [17], the target named is Gal(b1-4)GlcNAc(b1-2)Man(a1-3)Man(b1-4)GlcNAc(b1-4)GlcNAc. An outline of the steps:
as §1

The target of experiment [18] is Gal(b1-4)GlcNAc(b1-2)Man(a1-6)[Man(a1-3)]Man(b1-4)GlcNAc(b1-4)GlcNAc. A digest of the protocol: as §1
For experiment [19], the target named is Gal(b1-4)GlcNAc(b1-2)[Gal(b1-4)GlcNAc(b1-4)]Man(a1-3)[GlcNAc(b1-4)][Gal(b1-4)GlcNAc(b1-2)Man(a1-6)]Man(b1-4)GlcNAc(b1-4)GlcNAc. A digest of the protocol:
as §1

The target of experiment [20] is Gal(b1-4)GlcNAc(b1-2)[Gal(b1-4)GlcNAc(b1-6)]Man(a1-6)[Gal(b1-4)GlcNAc(b1-2)Man(a1-3)]Man(b1-4)GlcNAc(b1-4)GlcNAc. An outline of the steps:
as §1

Experiment [21] deals with Gal(b1-4)GlcNAc(b1-3)Gal(b1-4)GlcNAc(b1-3)Gal(b1-4)GlcNAc. An outline of the steps:
as §1

The target of experiment [22] is Gal(b1-4)GlcNAc(b1-3)Gal(b1-4)GlcNAc(b1-3)Gal(b1-4)GlcNAc(b1-3)Gal(b1-4)GlcNAc(b1-2)Man(a1-3)[Gal(b1-4)GlcNAc(b1-3)Gal(b1-4)GlcNAc(b1-3)Gal(b1-4)GlcNAc(b1-3)Gal(b1-4)GlcNAc(b1-2)Man(a1-6)]Man(b1-4)GlcNAc(b1-4)[Fuc(a1-6)]GlcNAc. A digest of the protocol: as §1
In experiment [23] the target is Gal(b1-4)GlcNAc(b1-3)Gal(b1-4)GlcNAc(b1-3)Gal(b1-4)GlcNAc(b1-3)Gal(b1-4)GlcNAc(b1-3)Gal(b1-4)GlcNAc(b1-2)Man(a1-3)[Gal(b1-4)GlcNAc(b1-3)Gal(b1-4)GlcNAc(b1-3)Gal(b1-4)GlcNAc(b1-3)Gal(b1-4)GlcNAc(b1-3)Gal(b1-4)GlcNAc(b1-2)Man(a1-6)]Man(b1-4)GlcNAc(b1-4)GlcNAc. An outline of the steps:
as §1

Shown is part of a subset that was picked to be rich in the strongest signals.

B1: his-Lectin-24A (Drosophila melanogaster) (protein)
chain: MFRLSVLVLNLLLVSHEFSAGTAKIEIQPLPALCNGYCFPTLKPVMEYVAIHQDKWNTCTEILANEARKDQIQLNIQLDALKADVSNIKASQLSKDEKLDRMEREQFAMHESLETINRYLTVKLDRTKLQLEAIKNTMDYMKAQMDGYFSAINGVQCLQPGFEKIGDRYFYIEEDVELNWLDAQAKCRRMGGHLASIKTKQEFDAIVEKLDDSKSYFLGVNENTKTGDFVSAASGKSCLYHEWGPGEPHHNNDQERCVSILRKLMHVGNCTYEKRFICQYGI
For the molecule B1, the “glycan array binding signal (z-score)” value in experiment [1] was -0.536; in experiment [2] it was 2.61; in experiment [3], -0.522; in [4], 2.69; in experiment [5], -0.328; in experiment [6], -0.34. Also, the “glycan array binding signal (z-score)” value was 2.02 in [7]; 0.328 in experiment [8]; 0.275 in experiment [9]; -1.19 in experiment [10]; 2.35 in [11]; -0.445 in experiment [12]. For the same molecule, the “glycan array binding signal (z-score)” value in experiment [13] is 0.285; in experiment [14], 1.74; in [15], 1.49; in [16] it was 2.34; in experiment [17] it was 0.019; in [18], 2.68. The “glycan array binding signal (z-score)” value is -1.25 in experiment [19]; -0.553 in [20]; -0.79 in [21]; 3.44 in experiment [22]; 4.07 in [23].
